This is a sample that favours compounds with a hit; in the whole collection about 19% have one here.
IL1B secr inh: inflammasome signaling inhibition, IL-1 beta readout. THP-1 LPS/ATP IL-1B secretion, AlphaLISA, 16 h; active compounds read low. activity change, % at 57.5 µM. 360,000 tested, 4.7% active. AID 743279; in the data active = activity change below about -50%; inconclusive = mostly about -30% to -49%
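THP-1 cells pretreated 1 hr with compounds (up to 57.5 uM final), then stimulated with LPS (250 ng/mL final) plus ATP (1.25 mM final); secreted IL-1B measured by AlphaLISA after 16 hr, decreased signal indicating inhibition.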
ELG1 DNA repair: ELG1-dependent DNA repair inhibition | HEK293T ELG1-luciferase reporter, luminescence, 16 h; DNA damage induced by 5-fluorouridine | Potency, µM (top dose mostly 46.1 µM), usual class: inhibitors | 330,000 tested, 2.3% active | AID 504467; note: nearly all actives have a fitted effect of over 55% in size
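5-Fluorouridine DNA damage + compound/DMSO, 2,000 cells/well, 16 h, 37 °C/5% CO2. ONE-Glo, 30 min RT, luminescence. Readout = decrease in reporter signal.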
TDP1 cell CPT: DT40-hTDP1 cell growth loss with CPT; chicken DT40 Tdp1-/-;hTDP1 cells + 20 nM CPT, ATP luminescence, 48 h; Potency, µM (titrated, usually from 46.2 µM), most hits filed as inhibitors; 420,000 tested, 12% active; AID 686979; note: nearly all actives have a fitted effect of over 55% in size
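Chicken DT40 Tdp1-/- cells stably complemented with human TDP1 were seeded at 400 cells/well in medium containing 20 nM camptothecin, exposed to pin-transferred compounds, and grown at 37 °C for at least 48 hr. Viability was read as ATP luminescence.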
TDP1 inh: TDP1 (human) enzyme inhibition; 350,000 tested, 0.28% active; Potency, µM (doses to about 130 µM), hits mostly inhibitors; recombinant TDP1, AlphaScreen DNA substrate cleavage; Q9NUW8; note: nearly all actives have a fitted effect of over 40% in size
Target sequence (Q9NUW8 whole entry, looked up): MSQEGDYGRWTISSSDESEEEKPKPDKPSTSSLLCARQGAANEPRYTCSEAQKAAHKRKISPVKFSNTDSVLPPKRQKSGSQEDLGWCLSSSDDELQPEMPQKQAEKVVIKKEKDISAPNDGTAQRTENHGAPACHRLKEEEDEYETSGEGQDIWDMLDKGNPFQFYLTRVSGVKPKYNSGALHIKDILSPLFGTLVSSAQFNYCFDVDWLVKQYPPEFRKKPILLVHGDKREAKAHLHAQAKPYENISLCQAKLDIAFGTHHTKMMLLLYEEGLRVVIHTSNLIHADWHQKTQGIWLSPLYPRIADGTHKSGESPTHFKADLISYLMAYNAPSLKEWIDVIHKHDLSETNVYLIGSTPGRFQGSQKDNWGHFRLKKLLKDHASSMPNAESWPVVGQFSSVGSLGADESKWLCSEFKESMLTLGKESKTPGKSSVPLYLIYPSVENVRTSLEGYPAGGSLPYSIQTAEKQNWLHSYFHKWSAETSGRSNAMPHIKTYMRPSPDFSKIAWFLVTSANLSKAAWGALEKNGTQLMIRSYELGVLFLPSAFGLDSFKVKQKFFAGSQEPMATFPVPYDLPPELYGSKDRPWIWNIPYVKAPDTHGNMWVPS
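Enzyme-compound mixtures sat 15 min at room temperature, followed by a 5 min reaction with 15 nM final substrate and 10 min with AlphaScreen beads. Recombinant human Tdp1 was used at 1 nM final.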
TDP1 cell noCPT: qHTS for Inhibitors of human tyrosyl-DNA phosphodiesterase 1 (TDP1): qHTS in cells in absence of CPT | DT40 Tdp1-/- hTDP1 cells, no CPT, ATP luminescence, 48 h | Potency, µM (highest dose often 46.2 µM), actives largely listed as inhibitors | 420,000 tested, 15% active | AID 686978, 2013; note: nearly all actives have a fitted effect of over 55% in size
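A cellular qHTS used chicken DT40 cells lacking endogenous Tdp1 but carrying stably transfected human TDP1. Compounds were applied without camptothecin, and cell growth kinetics were judged by ATP-dependent luminescence after ≥48 hr.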
Giardia killer: Giardia lamblia killing; AID 540267; 340,000 tested, 0.15% active; activity change, % at 7.66 µM, hits read low; Giardia lamblia trophozoite viability; in the data active = activity change below about -80%; inconclusive = between about -30% and that limit;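 note: parasites exposed to compound for two days anaerobically before the ATP read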
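Media and compound were dispensed first, then trophozoites at 100 cells/well; plates sat 48 hrs at 37 deg C without oxygen before ATP luminescence reagent was added and read after 15-30 min at room temperature.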
A number is an active result; [ ] = another dose, or the depositor's remark. Unless noted, calls come from the whole dose curve; as a rule, active = well fitted curve in the direction sought with a large enough effect; inconclusive = small, poorly fitted or top-dose-only effect, or another doubt; inactive = no such curve, though single readings can be large; an effect the other way counts as inactive or inconclusive.

For COc1ccc(C(=O)N/N=C/c2ccc(OC)c(COc3ccc(F)cc3F)c2)cc1 the results were IL1B secr inh inactive, ELG1 DNA repair 9.2µM, TDP1 cell CPT inconclusive, TDP1 inh inactive, TDP1 cell noCPT 18.4µM and Giardia killer inactive.
COc1cccc(C(C(=O)NCc2ccccc2)N2CCN(c3cccc(C)c3C)CC2)c1OC (stereo unspecified) was read as IL1B secr inh inconclusive, TDP1 cell CPT 18µM and TDP1 cell noCPT 18µM.
`COc1ccccc1/C=C1\SC(=S)N(CCC(=O)N2CCCCC2CCO)C1=O` (stereo unspecified) gave IL1B secr inh inconclusive, ELG1 DNA repair inactive, TDP1 cell CPT 16µM, TDP1 inh inactive, TDP1 cell noCPT inconclusive and Giardia killer inactive.
For COc1ccc(-c2nc3c(c(SCC(=O)N4CCCCC4)n2)Cc2c(CO)cnc(C)c2O3)cc1 the results were TDP1 cell CPT 2.6µM, TDP1 inh inactive and TDP1 cell noCPT 1.3µM.
`CC(=O)c1ccc(NC(=O)c2cc3sccc3n2Cc2ccc(Cl)cc2)cc1` gave TDP1 cell CPT 16µM, TDP1 inh inactive and TDP1 cell noCPT 16µM.
C[C@H]1CCCCO[C@H](CN(C)Cc2ccncc2)[C@@H](C)CN([C@@H](C)CO)C(=O)c2cc(NS(=O)(=O)c3ccccc3)ccc2O1 was read as IL1B secr inh inactive, TDP1 cell CPT inactive and TDP1 cell noCPT inconclusive.
CCc1ccc([C@H]2[C@@H]3C(=O)C[C@@H]4C(=O)NC(=O)[C@@H]4[C@@H]3CN2S(=O)(=O)c2ccc(C)cc2)cc1 was read as IL1B secr inh inactive, TDP1 cell CPT inactive and TDP1 cell noCPT inactive.
COc1ccc(NS(=O)(=O)c2ccc(C)c(C(=O)N3CC(C)OC(C)C3)c2)cc1 (stereo unspecified) was read as IL1B secr inh inactive, ELG1 DNA repair inactive, TDP1 cell CPT inconclusive, TDP1 inh inactive[0.505 µM], TDP1 cell noCPT inactive and Giardia killer inactive.
COc1ccc(CC(=O)Nc2ccc(-c3nnc(-c4ccccc4)o3)cc2)cc1OC was read as IL1B secr inh inactive, ELG1 DNA repair inconclusive, TDP1 cell CPT inactive, TDP1 inh inactive, TDP1 cell noCPT inactive and Giardia killer inactive.
Screening O=C(NCCCN1CCCC1)C1CCN(C(=O)c2cc3sccc3n2Cc2ccc(F)cc2)CC1 returned IL1B secr inh inactive, ELG1 DNA repair inactive, TDP1 cell CPT 16µM, TDP1 inh inactive, TDP1 cell noCPT inconclusive and Giardia killer inactive.
`O=C(CCCN1C(=O)/C(=C/c2cccc(Br)c2)SC1=S)NCCCN1CCOCC1` gave IL1B secr inh -96, ELG1 DNA repair inconclusive, TDP1 cell CPT 26µM, TDP1 inh inactive, TDP1 cell noCPT inconclusive and Giardia killer inactive.
O=C(NC1CC(=O)N(c2ccccc2)C1)c1cc2ccccc2o1 (stereo unspecified) was read as TDP1 cell CPT inactive, TDP1 inh inactive and TDP1 cell noCPT inconclusive.
`CCCc1ccc(OC(C)c2nc(-c3ccc(-n4cccc4)cc3)no2)cc1` (stereo unspecified) gave TDP1 cell CPT inactive, TDP1 inh inactive and TDP1 cell noCPT inconclusive.
`CCN1/C(=C\C(=S)Nc2ccccc2)Sc2ccccc21` gave IL1B secr inh -97.1, ELG1 DNA repair inconclusive, TDP1 cell CPT 3.66µM, TDP1 inh inactive, TDP1 cell noCPT 3.26µM and Giardia killer inactive.
`CCOC(=O)c1sc2ncn(CC(=O)Nc3ccc(F)cc3F)c(=O)c2c1C` gave TDP1 cell CPT inactive, TDP1 inh inactive and TDP1 cell noCPT inactive.
`O=C(CS(=O)(=O)c1c[nH]c2ccccc12)N1CCc2ccccc21` gave IL1B secr inh inactive, ELG1 DNA repair inactive, TDP1 cell CPT inactive, TDP1 cell noCPT inactive and Giardia killer inactive.
Screening CCCCNC(=O)C1C(c2ccc(C(F)(F)F)cc2)=Nc2ccccc2N1C(=O)c1cccc(C(F)(F)F)c1 (stereo unspecified) returned IL1B secr inh inactive, TDP1 cell CPT inconclusive and TDP1 cell noCPT inconclusive.

From PubChem
